From the supplement of paper PMC10849652 come the findings set out here.

Targets with a hit are over-represented here; the source holds about 7,900 in all. About 0.6% of all pairs of compound and target were hits. A number with no mark means an inactive call.

Assay in all cases: log2 fold change, soluble protein after heating vs DMSO (PISA); higher = thermal stabilisation; K562 cells, 10 uM, 30 min; active = over 0.2 and 3.5 SD of the protein, either way, in both replicates (recomputed)
Compound in assay [1]: C1=CC(=C(C=C1Cl)C2=NC3=NC=CN=C3C(=N2)NC4=CC=NC=C4)F
In short, it runs like this: (§1)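 Aliquots of K562 cells (2×10^6 cells/mL) treated with 10 μM compound for 30 min were heated for 3 min over 48°C-58°C. After pooling and extraction in PBS with 0.5% NP-40 at 4°C, soluble protein from a 21,000xg, 90 min spin was quantified by TMTpro 16plex LC-MS/MS with channel sums equalised. Thermal stability is expressed against control samples, from duplicates, as a log2 fold change.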

Compound in assay [2]: C1=CC2=NC=CN=C2C=C1/C=C/3\C(=O)NC(=O)S3
A digest of the protocol: as §1

Compound in assay [3]: C1=CC=C(C=C1)C2=NC(=C(N2)C3=CC=NC=C3)C4=CC(=C(C=C4)Cl)O
In short, it runs like this:
as §1

Compound in assay [4]: C#Cc1cccc(Nc2ncnc3cc(OCCOC)c(OCCOC)cc23)c1 [erlotinib]
A digest of the protocol:
as §1

Compound in assay [5]: C/C(=N\NC(=O)C1=CC(=CC=C1)S(=O)(=O)N2CCOCC2)/C3=C(C=CC(=C3)Cl)O
In short, it runs like this: as §1

Compound in assay [6]: C1=CC(=CC=C1C2=NC3=C(N2)C=C(C=C3)C(=O)N)OC4=CC=C(C=C4)Cl
A digest of the protocol: as §1

Compound in assay [7]: C1=CC2=C(C=CC(=C2)/C=C\3/C(=O)NC(=NCC4=CC=CS4)S3)N=C1
In short, it runs like this:
as §1

Compound in assay [8]: C1=CC=C2C(=C1)C3=NNC4=CC=CC(=C43)C2=O
A digest of the protocol:
as §1

Compound in assay [9]: C1CCN(C1)C(=O)NC2=CC=CC(=C2)NC3=NC=C(C(=N3)NCCC4=CN=CN4)Br
In short, it runs like this:
as §1

Compound in assay [10]: C1CN(CCC1(CC2=CC=C(C=C2)Cl)N)C3=NC=NC4=C3C=CN4
A digest of the protocol: as §1

Chain of UniProt Q86UA6 (Q86UA6 whole entry, looked up): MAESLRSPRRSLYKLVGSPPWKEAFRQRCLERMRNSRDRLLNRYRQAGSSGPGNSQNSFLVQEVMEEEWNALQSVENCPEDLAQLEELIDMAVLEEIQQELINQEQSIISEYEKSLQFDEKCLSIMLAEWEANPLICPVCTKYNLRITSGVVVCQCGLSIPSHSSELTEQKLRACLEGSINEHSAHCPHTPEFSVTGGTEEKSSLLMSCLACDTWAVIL
Chain of UniProt Q9H4P4 (Q9H4P4 whole entry, looked up): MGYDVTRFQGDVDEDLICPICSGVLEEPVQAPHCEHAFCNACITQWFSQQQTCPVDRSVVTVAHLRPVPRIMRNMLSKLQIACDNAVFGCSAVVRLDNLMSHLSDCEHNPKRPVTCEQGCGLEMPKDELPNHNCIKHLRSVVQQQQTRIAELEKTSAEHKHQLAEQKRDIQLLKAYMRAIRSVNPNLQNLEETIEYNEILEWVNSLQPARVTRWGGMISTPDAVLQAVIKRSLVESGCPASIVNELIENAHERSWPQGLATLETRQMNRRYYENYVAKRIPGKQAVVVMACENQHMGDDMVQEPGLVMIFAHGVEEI
Chain of UniProt O75582 (O75582 whole entry, looked up): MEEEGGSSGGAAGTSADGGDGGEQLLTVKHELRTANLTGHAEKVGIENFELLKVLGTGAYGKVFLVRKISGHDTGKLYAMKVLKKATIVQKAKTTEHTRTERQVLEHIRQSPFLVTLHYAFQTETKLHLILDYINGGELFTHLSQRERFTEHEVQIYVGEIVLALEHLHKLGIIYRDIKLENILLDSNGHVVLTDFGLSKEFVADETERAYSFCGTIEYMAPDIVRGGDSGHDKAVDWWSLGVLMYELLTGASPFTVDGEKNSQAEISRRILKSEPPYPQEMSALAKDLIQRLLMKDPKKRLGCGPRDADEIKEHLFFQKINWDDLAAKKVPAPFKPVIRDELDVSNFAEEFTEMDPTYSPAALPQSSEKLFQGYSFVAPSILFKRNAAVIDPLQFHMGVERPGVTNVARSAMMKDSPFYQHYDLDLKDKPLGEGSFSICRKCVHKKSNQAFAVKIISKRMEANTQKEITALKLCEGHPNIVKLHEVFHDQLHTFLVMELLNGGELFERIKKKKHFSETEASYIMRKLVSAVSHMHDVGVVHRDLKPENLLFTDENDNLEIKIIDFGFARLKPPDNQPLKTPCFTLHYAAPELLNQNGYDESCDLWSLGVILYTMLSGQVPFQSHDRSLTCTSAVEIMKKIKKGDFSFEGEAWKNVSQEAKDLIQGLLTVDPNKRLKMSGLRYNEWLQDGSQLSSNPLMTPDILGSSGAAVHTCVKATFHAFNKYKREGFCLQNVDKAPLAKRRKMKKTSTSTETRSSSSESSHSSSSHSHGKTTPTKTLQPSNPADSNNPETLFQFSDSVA
Chain of UniProt P51812 (P51812 whole entry, looked up): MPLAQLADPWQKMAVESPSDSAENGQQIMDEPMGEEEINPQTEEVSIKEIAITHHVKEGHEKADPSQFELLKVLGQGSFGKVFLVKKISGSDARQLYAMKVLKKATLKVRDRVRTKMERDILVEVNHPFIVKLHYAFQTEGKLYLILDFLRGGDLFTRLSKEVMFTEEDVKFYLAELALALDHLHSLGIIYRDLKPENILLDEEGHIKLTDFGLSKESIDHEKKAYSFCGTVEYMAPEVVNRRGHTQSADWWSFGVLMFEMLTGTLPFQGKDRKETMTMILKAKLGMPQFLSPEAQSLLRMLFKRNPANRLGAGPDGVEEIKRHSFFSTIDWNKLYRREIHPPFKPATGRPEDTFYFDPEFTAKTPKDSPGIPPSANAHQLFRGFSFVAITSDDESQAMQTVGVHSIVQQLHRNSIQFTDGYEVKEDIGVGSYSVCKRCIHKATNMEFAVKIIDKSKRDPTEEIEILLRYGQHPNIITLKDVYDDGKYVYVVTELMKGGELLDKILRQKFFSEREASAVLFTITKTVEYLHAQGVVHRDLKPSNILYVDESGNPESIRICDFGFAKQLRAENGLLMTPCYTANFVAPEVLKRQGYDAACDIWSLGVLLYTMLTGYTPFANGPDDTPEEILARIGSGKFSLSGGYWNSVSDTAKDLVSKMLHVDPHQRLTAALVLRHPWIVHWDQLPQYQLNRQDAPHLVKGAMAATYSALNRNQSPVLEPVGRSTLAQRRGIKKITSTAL
Chain of UniProt Q5VUM1 (Q5VUM1 whole entry, looked up): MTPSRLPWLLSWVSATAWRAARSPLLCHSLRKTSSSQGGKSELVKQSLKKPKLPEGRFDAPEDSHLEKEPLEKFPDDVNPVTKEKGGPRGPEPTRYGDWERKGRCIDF
Chain of UniProt Q02383 (Q02383 whole entry, looked up): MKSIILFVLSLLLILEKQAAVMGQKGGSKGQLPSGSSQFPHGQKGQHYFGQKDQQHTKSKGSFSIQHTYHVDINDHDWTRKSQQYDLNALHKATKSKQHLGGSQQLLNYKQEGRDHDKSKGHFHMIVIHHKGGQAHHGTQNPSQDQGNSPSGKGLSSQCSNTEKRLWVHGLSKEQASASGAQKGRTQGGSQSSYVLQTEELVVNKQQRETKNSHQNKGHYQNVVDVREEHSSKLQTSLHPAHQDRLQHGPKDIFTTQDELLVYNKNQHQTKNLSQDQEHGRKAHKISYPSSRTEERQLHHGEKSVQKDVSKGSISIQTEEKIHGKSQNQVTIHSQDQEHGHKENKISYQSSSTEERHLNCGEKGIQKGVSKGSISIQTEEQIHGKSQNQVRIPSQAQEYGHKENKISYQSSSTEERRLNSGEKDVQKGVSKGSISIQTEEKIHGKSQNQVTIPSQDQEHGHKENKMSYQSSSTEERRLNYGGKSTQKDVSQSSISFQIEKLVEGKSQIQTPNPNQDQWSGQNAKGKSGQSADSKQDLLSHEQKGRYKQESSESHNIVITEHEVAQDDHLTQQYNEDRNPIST
Chain of UniProt Q9BWJ5 (Q9BWJ5 whole entry, looked up): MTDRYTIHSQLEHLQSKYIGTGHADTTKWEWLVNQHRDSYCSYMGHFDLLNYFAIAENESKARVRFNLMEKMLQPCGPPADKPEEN
Chain of UniProt O00560 (O00560 whole entry, looked up): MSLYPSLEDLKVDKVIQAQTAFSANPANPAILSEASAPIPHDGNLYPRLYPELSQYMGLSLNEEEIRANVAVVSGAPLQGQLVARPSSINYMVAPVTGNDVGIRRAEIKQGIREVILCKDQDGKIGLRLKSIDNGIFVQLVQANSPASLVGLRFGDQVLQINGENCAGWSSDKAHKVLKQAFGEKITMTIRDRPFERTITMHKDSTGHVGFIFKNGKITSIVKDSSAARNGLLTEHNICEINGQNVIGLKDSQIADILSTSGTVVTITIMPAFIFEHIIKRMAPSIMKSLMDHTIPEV
Chain of UniProt Q5PRF9 (Q5PRF9 whole entry, looked up): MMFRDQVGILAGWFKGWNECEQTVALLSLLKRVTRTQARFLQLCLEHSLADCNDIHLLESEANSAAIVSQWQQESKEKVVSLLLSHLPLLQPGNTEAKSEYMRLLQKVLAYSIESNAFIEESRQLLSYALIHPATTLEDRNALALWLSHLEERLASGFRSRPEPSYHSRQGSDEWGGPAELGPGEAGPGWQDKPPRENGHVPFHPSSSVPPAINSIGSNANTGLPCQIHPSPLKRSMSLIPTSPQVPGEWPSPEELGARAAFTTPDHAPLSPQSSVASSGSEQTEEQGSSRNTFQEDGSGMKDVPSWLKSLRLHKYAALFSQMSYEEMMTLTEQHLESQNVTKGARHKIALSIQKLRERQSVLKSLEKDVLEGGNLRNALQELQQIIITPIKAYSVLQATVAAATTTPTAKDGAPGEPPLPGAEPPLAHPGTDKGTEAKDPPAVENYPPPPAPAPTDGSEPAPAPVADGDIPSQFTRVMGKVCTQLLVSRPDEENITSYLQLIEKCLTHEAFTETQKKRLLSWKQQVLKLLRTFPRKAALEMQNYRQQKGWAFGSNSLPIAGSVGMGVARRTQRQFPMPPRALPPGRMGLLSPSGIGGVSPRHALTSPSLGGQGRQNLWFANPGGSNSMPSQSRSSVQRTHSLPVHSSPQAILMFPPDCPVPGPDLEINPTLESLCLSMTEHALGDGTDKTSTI
Chain of UniProt O75056 (O75056 whole entry, looked up): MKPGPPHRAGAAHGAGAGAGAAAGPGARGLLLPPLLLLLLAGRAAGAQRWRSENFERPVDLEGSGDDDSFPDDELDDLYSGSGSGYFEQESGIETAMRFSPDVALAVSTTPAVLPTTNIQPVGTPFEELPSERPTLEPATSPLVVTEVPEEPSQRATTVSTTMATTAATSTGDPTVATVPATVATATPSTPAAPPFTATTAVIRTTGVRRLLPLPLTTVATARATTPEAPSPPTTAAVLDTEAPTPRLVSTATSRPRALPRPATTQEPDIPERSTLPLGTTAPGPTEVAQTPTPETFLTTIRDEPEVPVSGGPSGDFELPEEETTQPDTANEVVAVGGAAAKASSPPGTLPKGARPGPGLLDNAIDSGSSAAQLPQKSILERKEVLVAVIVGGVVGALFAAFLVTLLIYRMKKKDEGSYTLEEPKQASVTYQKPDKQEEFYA
Chain of UniProt O75446 (O75446 whole entry, looked up): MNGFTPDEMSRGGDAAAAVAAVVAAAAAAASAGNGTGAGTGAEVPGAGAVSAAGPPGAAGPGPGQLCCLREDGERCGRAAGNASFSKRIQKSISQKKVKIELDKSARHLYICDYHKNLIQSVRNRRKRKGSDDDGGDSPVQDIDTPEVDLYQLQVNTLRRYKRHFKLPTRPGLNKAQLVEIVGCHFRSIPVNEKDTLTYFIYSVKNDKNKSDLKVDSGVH
Chain of UniProt Q9BY78 (Q9BY78 whole entry, looked up): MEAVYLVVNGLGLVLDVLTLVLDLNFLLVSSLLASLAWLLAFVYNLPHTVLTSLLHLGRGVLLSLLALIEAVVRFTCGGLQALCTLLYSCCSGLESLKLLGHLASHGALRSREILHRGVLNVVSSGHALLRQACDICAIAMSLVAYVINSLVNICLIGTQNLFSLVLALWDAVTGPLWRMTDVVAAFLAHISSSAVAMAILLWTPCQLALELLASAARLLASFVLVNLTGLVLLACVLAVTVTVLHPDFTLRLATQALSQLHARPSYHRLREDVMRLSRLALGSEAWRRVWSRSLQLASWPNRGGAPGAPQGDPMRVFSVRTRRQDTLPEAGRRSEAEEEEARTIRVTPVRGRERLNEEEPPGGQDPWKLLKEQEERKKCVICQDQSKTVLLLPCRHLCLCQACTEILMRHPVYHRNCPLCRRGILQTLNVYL

SAFB2 (UniProt K7EQU4): the log2 fold change in assay [1] is -0.172; in assay [2] it was -0.277.

As to RNF26 (UniProt Q9BY78), the log2 fold change was -0.08 in assay [2] and -0.073 in assay [3].

Regarding RUFY3 isoform 3 (UniProt Q7L099), the log2 fold change in [4] is 0.019; in assay [5], 0.012; in assay [6], -0.03; in assay [7], -0.028; in [3], 0.011; in [8], 0.065. Further, the log2 fold change in assay [9] was -0.075; in assay [10] it was -0.07.

As for RPS6KA5 (UniProt O75582), the log2 fold change was 0.239 in assay [4], -0.079 in assay [1], -0.234 in [6] and -0.091 in [3].

Regarding SDC3 (UniProt O75056), the log2 fold change in [5] is -0.135; in [1] it was -0.015; in assay [7] it was 0.05; in [8], -0.157; in assay [9], -0.139; in [10] it was 0.203.

With SDHAF4 (UniProt Q5VUM1), the log2 fold change in [4] is 0; in assay [5], 0.104; in [1], 0.026; in assay [6], 0.031; in [7] it was 0.118; in assay [2] it was 0.033. Further, the log2 fold change in assay [8] is -0.117; in assay [9], 0.054; in [10], 0.094.

For the target RPS19 (UniProt M0R2L9), the log2 fold change in assay [5] is -0.054; in assay [7], -0.246; in [8], 0.732; in assay [9] it was 0.522; in assay [10], -0.095.

As for SAP30 (UniProt O75446), the log2 fold change in [4] was -0.04; in [5], 0.061; in [1] it was -0.069; in assay [6] it was -0.027; in assay [7], 0.018; in assay [8] it was -0.13.

In the case of SEMG2 (UniProt Q02383), the log2 fold change in [5] is 1.75; in assay [1], 0.047; in [7], 0.237; in [2] it was -0.042; in assay [8], -0.562 (active); in assay [9], -0.071. Besides, the log2 fold change in assay [10] was 0.06.

As for SDCBP isoform 2 (UniProt O00560), the log2 fold change in assay [4] is 0.157; in [1], 0.007; in assay [6] it was 0.159; in assay [2], 0.009; in [3] it was -0.299; in [9], 0.249. Moreover, the log2 fold change in [10] is 0.096.

Regarding RBM26 isoform 3 (UniProt Q5T8P6), the log2 fold change is 0.22 in assay [5], -0.079 in assay [7] and -0.149 in assay [8].

In the case of RPS6KA3 (UniProt P51812), the log2 fold change in [4] was -0.024; in assay [5], 0.08; in assay [1], 0.018; in [6], 0.072; in assay [2], 0.061; in [3], -0.043. The log2 fold change in assay [8] is -0.345 (active); in [9], -0.085; in assay [10], -0.017.

As to RNF220 isoform 3 (UniProt Q5VTB9), the log2 fold change in assay [4] was -0.109; in [5] it was -0.021; in [6], 0.229; in assay [7], -0.05; in assay [8], -0.055.

Turning to RNF41 (UniProt Q9H4P4), the log2 fold change was 0.043 in assay [5], -0.074 in assay [7], -0.146 in assay [2] and -0.002 in [8].

As to SAMD4B (UniProt Q5PRF9), the log2 fold change was -0.117 in assay [4]; -0.17 in assay [1]; -0.13 in assay [6]; 0.124 in assay [2]; -0.135 in assay [3]; 0.037 in [9]. Further, the log2 fold change in assay [10] is 0.045.

Take RPAIN isoform 8 (UniProt Q86UA6): the log2 fold change is 0.205 in assay [5]; 0.085 in assay [1]; -0.03 in assay [7]; 0.048 in assay [2]; 0.083 in assay [3]; 0.009 in [8]. In addition, the values for the log2 fold change in [9] and in [10] were -0.035 and -0.002, respectively.

As for RBM6 (UniProt P78332), the log2 fold change in assay [5] is 0.019; in [7], 0.036; in [8], -0.1; in assay [9], 0.048; in [10], 0.018.

SF3B5 (UniProt Q9BWJ5): the log2 fold change was -0.088 in [4]; -0.04 in assay [5]; 0.319 in assay [1]; 0.051 in assay [6]; 0.023 in assay [7]; 0.199 in [2]. For the same target, the log2 fold change is 0.107 in assay [8], -0.104 in [9] and -0.002 in assay [10].
